# Screens: PubChem BioAssay, National Center for Advancing Translational Sciences (NCATS)
# Tau fluor counter: counter-screen for tau fibril formation inhibitors; tau K18 P301L Alexa594 fluorescence, heparin fibrillization; Potency, µM (series often up to 57.7 µM); actives 0.93% (n = 280,000); further: nearly all actives have a fitted effect of over 55% in size
#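 Human K18 P301L tau (15 uM unlabeled plus 0.24 uM Alexa 594-labeled, final) in 100 mM sodium acetate pH 7 was mixed with compound and 20 uM heparin and incubated 6 hr at 37 C.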
# Tau fibril FP: inhibitors of human tau fibril formation | P10636 | K18 P301L tau heparin fibrillization, Alexa594 FP, 6 h | Potency, µM (series often up to 57.7 µM), most hits filed as inhibitors | actives 0.39% (n = 280,000); further: nearly all actives have a fitted effect of over 55% in size
# Target sequence (P10636 561-689 P618L limits assumed): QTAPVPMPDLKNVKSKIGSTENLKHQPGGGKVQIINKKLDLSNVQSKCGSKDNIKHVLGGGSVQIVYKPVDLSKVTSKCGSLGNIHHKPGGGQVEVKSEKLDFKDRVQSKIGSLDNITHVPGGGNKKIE
#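 Human K18 P301L fragment (15 uM unlabeled plus 0.24 uM Alexa 594-labeled) in 100 mM sodium acetate pH 7 with compound, aggregation induced by 20 uM heparin for 6 hr at 37 C. ThT (30 uM) added for 1 hr, then Alexa 594 FP read.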
# Tau ThT inhib: tau fibrillization inhibition (ThT binding); P10636; actives 2.1% (n = 270,000); recombinant tau K18 P301L (four-repeat tau fragment), heparin-induced fibrillization, ThT fluorescence; Potency, µM (titrated, usually from 57.4 µM), actives largely listed as inhibitors; further: nearly all actives have a fitted effect of over 55% in size
#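 Heparin-induced (20 uM) aggregation of recombinant human K18 P301L tau, 15 uM unlabeled with 0.24 uM labeled, pH 7 acetate buffer, 6 hr at 37 C with compound. Fibrils quantified by 30 uM ThT fluorescence after 1 hr ambient incubation.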
# JMJD2E inh: JMJD2E (human) inhibition; actives 1.6% (n = 230,000); Potency, µM (doses to about 57.1 µM), usual class: inhibitors; JMJD2E catalytic domain, FDH-coupled NADH fluorescence (FDH is formaldehyde dehydrogenase); AID 2147; B2RXH2; active means well fitted inhibition curve with a large enough effect, not every such curve was filed as active; inconclusive means small, poorly fitted or top-dose-only effect, or another doubt; inactive means no such curve, though single readings can be large or run the other way; further: nearly all actives have a fitted effect of over 50% in size
# Target sequence (B2RXH2 1-337 limits assumed): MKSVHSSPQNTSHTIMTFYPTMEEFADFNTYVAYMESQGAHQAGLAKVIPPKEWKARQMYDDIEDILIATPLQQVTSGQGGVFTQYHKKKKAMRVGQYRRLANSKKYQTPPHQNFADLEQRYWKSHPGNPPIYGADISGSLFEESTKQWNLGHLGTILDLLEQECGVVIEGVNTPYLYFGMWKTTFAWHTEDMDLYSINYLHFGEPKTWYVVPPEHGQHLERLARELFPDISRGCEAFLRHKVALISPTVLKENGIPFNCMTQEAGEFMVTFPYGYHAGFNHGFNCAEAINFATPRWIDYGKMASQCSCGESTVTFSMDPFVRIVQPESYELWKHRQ
# Coupling enz: coupling enzyme interference in Giardia aldolase counter-screen; activity change, negative = inhibition, % at 58.2 µM, hits read low; AID 2472; coupling enzyme system counterscreen, AmpLite Red fluorescence; actives 0.67% (n = 290,000); in the data active means activity change below about -30%
#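 Counterscreen of the coupled detection system alone, without aldolase: glyceraldehyde-3-phosphate coupling enzymes plus AmpLite Red readout. Compounds at 57.5 uM final, 10 min RT preincubation, 20 min RT reaction, fluorescence 525/598 nm.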
# A number is an active result; n = inactive; u = inconclusive; x = no result shown; [ ] = remark or other dose. Only some compounds are listed: those with a hit (about 3% of all), similar ones and a draw of the others. Unless noted, the call rests on the fitted dose curve; in most records, active means well fitted curve in the direction sought with a large enough effect; inconclusive means small, poorly fitted or top-dose-only effect, or another doubt; inactive means no such curve, though single readings can be large; an effect the other way counts as inactive or inconclusive.
SMILES,Tau fluor counter,Tau fibril FP,Tau ThT inhib,JMJD2E inh,Coupling enz
COc1cc(CNc2ncnc3c2[nH]c2ccc(C)cc23)cc(OC)c1,16µM[quencher],n,n,u,n
CNC(=S)N/N=C/c1ccc(-c2cccc(C(=O)O)c2)o1,n,n,u,u,n
O=C(N/N=C/c1c(O)ccc2ccccc12)c1ccc[n+](CCO)c1,n,n,u,32µM,n
CC(=O)c1ccc(C2C=CC(O)C(CO)O2)cc1 (configuration not stated),n[11.6 µM],n[11.6 µM],n[11.5 µM],x,n
O=C(CSc1nnnn1-c1ccc(F)cc1)c1ccc(O)c(O)c1,u,n,u,28µM,n
CC(C)C(=O)OCC(=O)Nc1ccc(N=Nc2ccccc2)cc1,u,u,7.94µM,n,n
CCOC(=O)c1cc(-c2cccnc2)nn1-c1ccccc1,n,n,n,n,n
CC(=O)n1cc(N(C(=O)CCl)c2ccc(Cl)cc2)c2ccccc21,n,n,28.2µM,u,n
Cc1c(C(=O)Nc2ccccc2F)sc2nc3n(c(=O)c12)CCC3,n,n,n,x,x
Oc1ccc(-c2csc(Nc3ncccn3)n2)c(O)c1,u,u,u,n,n
CCN1/C(=C/c2ccc3cc(C)ccc3[n+]2C)Sc2ccc3sccc3c21,3.2µM[fluorescent],n,1.6µM,n,n
COc1ccccc1N1CCN(C(=O)Cn2c(=O)nc(-c3ccccc3)c3cc(Cl)ccc32)CC1,n,n,n,x,x
CC(=O)C1=C(C)OC(N)=C(C#N)C1c1cccc2ccccc12 (configuration not stated),n,u,u,u,-33.5
COc1cc(C(c2c(C)[nH][nH]c2=O)c2c(C)[nH][nH]c2=O)ccc1OCc1ccc([N+](=O)[O-])cc1,u,n,10µM,u,-35
O=C(Nc1ccc(F)cc1)Nc1nnc(Cc2ccccc2)s1,x,x,x,x,n
COCCNC(=O)CSc1nc(-c2cc(OC)c(OC)c(OC)c2)[nH]c1-c1ccc(Cl)cc1,15.8µM[quencher],u,u,x,x
Nc1ccc(-c2nc3ccc(N)cc3s2)cc1,u,n,11µM,u,n
Cc1ccc(OCCn2nnc3sc4c(c3c2=O)CCC(C)C4)cc1 (configuration not stated),n,n,n,x,x
COc1cccc(/C=C/C(=O)Nc2ccc3[nH]c(=O)[nH]c3c2)c1,n,n,n,n,n
O=C(Nc1ccc(Cl)c(Cl)c1)Nc1nc(-c2ccccc2)cs1,u,18µM,n,n,n
Cc1[nH]c2ccccc2c1/C=N/Nc1ccccn1,16µM[quencher],n,10µM,25µM,n
O=C(N/N=C/c1ccc([N+](=O)[O-])o1)c1ccc(O)cc1,n,n,10µM,u,n
COc1ccc(C(=O)CSc2nnc(-c3ccco3)c(-c3ccco3)n2)cc1,u,u,14µM,u,n
COc1cc(C2Nc3ccc4ncccc4c3C3=C2C(=O)CC(C)(C)C3)cc(OC)c1O (configuration not stated),n,n,u,7.9µM,n
O=C1c2ccccc2-c2nnc(-c3ccc(O)cc3)cc21,u,n,5.01µM,n,n
SMILES,Tau fluor counter,Tau fibril FP,Tau ThT inhib,JMJD2E inh,Coupling enz
CC(=O)c1ccc(NC(=O)C2CC(=O)N(Cc3ccccc3)C2)cc1 (configuration not stated),n,n,8.91µM,n,n
Cc1[nH]nc2c1C(c1c[nH]c3ccccc13)C(C#N)=C(N)O2 (configuration not stated),n,n,x,n,n
CCNC(=O)C1CCCN(c2nn3cc(-c4ccc(C)cc4)nc3s2)C1 (configuration not stated),n,n,u,x,x
CCCC[n+]1ccn(C2=C([O-])c3ccccc3C(=O)/C2=N\S(=O)(=O)c2ccc(Cl)cc2)c1,u,u,11.2µM,n,-45.5
CCOC(=O)C1=NN(c2ccccc2)C(=O)/C1=C\c1ccc(N(C)C)cc1,n,n,u,n,n
Cc1ccc(CSc2ncc(Cl)c(C(=O)NCCc3ccc(S(N)(=O)=O)cc3)n2)cc1,n,n,n,x,x
Cc1ccc(C(=O)Nc2onc3c2CCCC3)cc1,n,n,n,x,x
O=C(/C(=C/O)N=Nc1ccccc1)c1ccncc1,n,n,14.1µM,n,n
CCOCCCNC(=O)/C(C#N)=C/c1ccc(-c2ccc(S(=O)(=O)N3CCOCC3)cc2)o1,u,n,u,u,n
